Hit rate of the full screen: of about 1,200 compounds, fewer than 10 were called active. Calls come from the whole dose curve; as a rule, active = well fitted curve in the direction sought with a large enough effect; inconclusive = small, poorly fitted or top-dose-only effect, or another doubt; inactive = no such curve, though single readings can be large or run the other way. A selection follows.

The nature of this experiment: Confirmatory qHTS assay for inhibitors of Activation Induced Cytidine Deaminase (AID): UDG signals. The following applies: UDG coupled enzyme activity counter-screen; series mostly up to 115 µM. From the text: Assay Provider (PI) Patricia Gearhart Ph.D.
National Institute on Aging
National Institute of Health (NIH), Bethesda, MD
Assay Provider (PI) Rahul Kohli Ph.D.
Perelman School of Medicine
University of Pennsylvania, Philadelphia, PA
Activation-Induced Deaminase (AID) is a cytosine deaminase which converts cytosine into uracil within stretches of ssDNA. The presence of uracil in DNA initiates a cascade of mutagenic DNA repair to introduce point mutations and DNA double strand breaks. Specific targeting of AID to the immunoglobulin heavy chain loci (Igh) promotes mutagenesis in the antibody variable region for somatic hypermutation (SHM) or switch regions leading to class switch recombination (CSR). However, AID also plays a role in accumulating unnecessary mutations across the genome. Mis-targeting of AID results in the initiation of tumor development and leads to greater drug resistance among cancer cells when continually expressed. To identify an AID inhibitor, a small molecule library will be screened in collaboration with NCATS core facility at NIH. To confirm biological function, inhibitors will be examined in an in vitro murine B-cell activation assay and subsequent secondary validation screens. Top molecules will be further screened to identify inhibitory efficacy against a wild type primary splenocytes assay. Using these approaches, we hope to identify a small molecule with great efficacy and low toxicity for use as a molecular probe to further characterize AID's intricacies, or even as a therapeutic.
A FRET based analysis of cytosine deamination, was developed to identify potential inhibitors of AID catalytic activity. This screen has two signal output, Read 1 evaluates the AID inhibition response. The second readout (Read 2) evaluates UDG response and is uses as a counterscreen to exclude false positive inhibitors. Inhibition in AID and inactivity in the UDG signal is the desired outcome for this assay.
SEQUENCE No. (e.g., 1, 2, 3, etc.); […] (e.g., Cells, Incubation, Reagent, etc.); VALUE; DESCRIPTION
1a; Reagent; 3 uL; [4/3x] 1 uM AID/2.67 U/mL UDG
1b; Reagent; 3 uL; 2 U/mL UDG
1c; Reagent; 3 uL; 1 uM AID
2a; Compound; 46 nL; Follow-up plates (0.64 uM - 10 mM)
2b; Control; 46 nL; ATA ([…] - 10 mM)
3; Time; 10 min; incubation at room temperature
5; Time; 4 hr; incubation at room temperature
6; Reagent; 4 uL; [2x] 250 mM NaOH
7; Time; 15 sec; centrifuge at 1000 rpm
8; Time; 30 min; incubation at room temperature
9a; Detection; fluorescence (Read 1: AID); EnVision (PerkinElmer) plate reader, 540 excitation and 590 emission filters
9b; Detection; fluorescence (Read 2: UDG); EnVision (PerkinElmer) plate reader, 560 excitation and 665 emission filters
NOTES (numbers refer to sequence above)
1a; Reagents were dispensed in a medium-binding black solid-bottom Greiner plates (789176F) using a BioRptr liquid dispenser. Dispense 3 uL of [4/3x] 1 uM AID (provided by Kohli lab) and [4/3x] 2 U/mL UDG (NEB M0280L) into columns 1, 2, 5 to 48.
1b; Dispense 3 uL of [4/3x] 2 U/mL UDG into column 3.
1c; Dispense 3 uL of [4/3x] 1 uM AID into column 4.
2a; Compound (7-points [uM]: 0.64; 3.2; 16; 80; 400; 2,000; 10,000; […]) double pin-transferred (Dip Factor = 2) using the Kalypsys (Wako USA) pintool equipped with a 1536 pinhead for a final concentration range of 7.32 nM - 114 uM.
2b; 10 mM Aurintricarboxylic Acid (Sigma A1895) (ATA, 8-point, n = 2, 1:2.5 dilution in column 2) double pin-transferred (Dip Factor = 2) using the Kalypsys (Wako USA) pintool equipped with a 1536 pinhead for a [final] range of 186 nM - 114 uM.
3; Room temperature incubation.
4; Dispense 1 uL of substrate mixture from the Kohli lab [4x] […] DJC20 and [4x] 250 nM DJC23 into columns 1 to 48 .
5; Room temperature incubation.
6; Dispense 4 uL of substrate mixture [2x] 250 mM NaOH into columns 1 to 48.
7; Centrifugation step to remove bubbles.
8; Room temperature incubation
9a; Fluorescence signal (column label AID) was read using the EnVision plate reader. […]
A general note: In qHTS, concentration-response curves come from the screen itself.
Turning to `COc1cc2c(=O)c(S(=O)(=O)c3ccc(C)cc3)cn(Cc3cccc(C)c3)c2cc1OC`, the result was inactive.

Consider `O=C(Nc1cc(-c2ccccc2)sc1C(=O)O)c1cccc(F)c1`, for which the compound was called inactive.

With `C=Cc1ccc(CN2C(=O)N(c3ccc(C)c(C)c3)S(=O)(=O)c3ccccc32)cc1`, the result was inactive. Consider `O=S(=O)(NCCc1nnc2ccc(SCc3ccc(Cl)cc3Cl)nn12)c1ccccc1`, for which the call was inactive. For `COc1ccc(-c2cc3ncc(C(=O)c4cc([N+](=O)[O-])ccc4O)cn3n2)cc1`, the outcome was inactive. As to `Cc1c(C(=O)N(C)c2ccccc2)sc2nc(-c3ccc(F)cc3)cn12`, the outcome was inactive. `CCOc1ccc2nc(Cl)c(C3CC(c4ccc(C)cc4)=NN3C(=O)CCC(=O)O)cc2c1` (centres undefined): the compound was classed as inactive. As for `COc1ccccc1-c1nn(CCC(=O)Nc2ccc(C)cc2)c2nc(C)cc(C)c12`, the call was inactive. Take `Cc1ccc(C)c(N2CCN(C(=O)c3cnn(C(C)(C)C)c3C3CCN(C(=O)OC(C)(C)C)CC3)CC2)c1`: the compound was called inactive. Take `COc1cc2c(cc1OC)C(COc1ccc(F)cc1)N(C(=O)c1cccc(F)c1)CC2` (centres undefined): the call was inactive. With `COc1ccc(OC)c(NC(=O)Cn2c(=O)cc(-c3ccccc3)c3c(C)nn(C)c32)c1`, the compound was called inactive. `Cc1nc2c(C(=O)NCc3ccccc3)c[nH]n2c(=O)c1Cc1ccccc1Cl`: the compound was classed as inactive. Next, `CCCCCSc1nnc2c(n1)OC(CC)Nc1ccc(Br)cc1-2` (centres undefined): “inactive”. With `CCCCN(CCCC)C(=O)c1cc2c(=O)n3cccc(C)c3nc2s1`, the compound was called inactive. On to `CCOc1ccc(C(=O)/C=C/c2cn(CC(O)CN3CCCCCC3)c3ccccc23)cc1` (centres undefined), for which the outcome was inactive. With `CCCc1nc2ccccc2n2c(-c3ccccc3)c3c(=O)n(C)c(=O)n(C)c3c12`, the outcome was inactive. With `CCCN1CCN(CCCNC(=O)c2cc3c(Cl)nc4ccccc4c3s2)CC1`, the compound was called inactive.

Turning to `COc1ccc(CSc2nc3ccncc3n2Cc2nc(-c3ccc(OC)c(OC)c3)oc2C)cc1`, the outcome was inactive. On to `COc1ccc(Cn2cc(C(=O)c3ccc(C)c(C)c3)c(=O)c3ccccc32)cc1`, for which the call was inactive. As to `Cc1ccccc1NC(=O)c1c(NC(=O)C(F)(F)F)sc2c1CCCCC2`, the compound was called inactive. Turning to `O=S1(=O)c2ccccc2N(Cc2ccc(Cl)cc2)c2ccccc21`, the compound was classed as inactive.

As to `Cc1cccc(Cn2c(SCc3ccc(C(=O)N4CCCCCC4)cc3)nc3ccncc32)c1`, the compound was classed as inactive.

Consider `COCCc1nn2c(=O)cc(COC(=O)c3ccc(C(C)(C)C)cc3)nc2s1`, for which the call was inactive.

`CCN(c1cccc(C)c1)S(=O)(=O)c1nnc(NC(=O)c2ccccc2Cl)s1`: the compound was classed as inactive. With `COc1ccccc1N1CCN(C(=O)c2cc3c(-c4ccccc4F)nn(C)c3s2)CC1`, the outcome was inactive.

For the compound `CCOc1cccc(C(=O)N(Cc2ccc(F)cc2)Cc2ccco2)c1`, the result was inactive. As for `CCOc1ccc(CCNc2ncnc3onc(-c4ccc(Cl)cc4)c23)cc1OCC`, the call was inactive. Take `Cc1cc(OCCCSc2nc(-c3ccc(C(C)(C)C)cc3)nc3cc(=O)[nH]n23)ccc1Cl`: the call was inactive. For `CCOc1ccc(Nc2c(S(=O)(=O)c3ccc(C)cc3)cnc3ccc(OC)cc23)cc1`, the call was inactive. As for `CCn1cc2nc(SCc3cccc(C(F)(F)F)c3)n(CCc3ccccc3)c(=O)c2n1`, the call was inactive.

As to `CCCCOc1ccc(C(=O)Nc2ccc(S(=O)(=O)Nc3nc(C)cc(C)n3)cc2)cc1`, the compound was called inactive.

As to `O=C(O)c1c(-c2ccccc2)oc2ccc(OCc3c(F)cccc3Cl)cc12`, the outcome was inactive. In the case of `O=C1c2ccccc2C(=O)C1(c1ccccc1)N1CCN(c2cccc(C(F)(F)F)c2)CC1`, the call was inactive.

`CC(=O)N1CCc2c(sc3c2c(=O)n(Cc2ccccc2)c(=O)n3Cc2cccc(Cl)c2)C1`: the outcome was inactive. On to `CCc1ccc(NC(=O)c2cnn(-c3c(C)cccc3C)c2C2CCN(C(=O)OC(C)(C)C)CC2)cc1`, for which the result was inactive. Take `CCOc1ccc(CNC(=O)c2c(C)nn(-c3ccc(F)cc3)c2-n2cccc2)cc1`: the outcome was inactive. As to `COc1cc2c(cc1OC)C(COc1cc(C)cc(C)c1)N(C(=O)C(C)(C)C)CC2` (centres undefined), the call was inactive.

In the case of `COc1cc(NC(=O)Cn2cc(S(=O)(=O)N3CCC(C)CC3)c3ccccc3c2=O)cc(OC)c1OC`, the compound was called inactive.

For the compound `COc1ccc(C)cc1N(C)C(=O)c1c2c(nc3ccccc13)C(=O)N(C1CCCCC1)C2`, the result was inactive.

Consider `COc1cccc(C(=O)Nc2nc3nc(C)c(Cc4ccccc4)c(=O)n3[nH]2)c1`, for which the call was inactive. In the case of `Cn1c2ccccc2c2c(C(=O)N3CCN(c4cccc(C(F)(F)F)c4)CC3)cn(C3CCCCC3)c(=O)c21`, the call was inactive.

On to `O=C(CSc1nc(-c2ccc(F)cc2)nc2c1Cc1ccccc1O2)Nc1cccc(C(=O)O)c1`, for which the compound was called inactive. On to `CC(C)Oc1ccc(C(=O)NCCc2csc(-c3cccc(F)c3)n2)cc1`, for which the outcome was inactive.

`CCc1ccc(OCC(=O)N(Cc2ccco2)Cc2ccco2)cc1`: the compound was classed as inactive. As for `Cc1ccc2c(c1)C(c1ccc(F)cc1)N(C(=O)c1ccc(OC(C)C)cc1)CC(=O)N2` (centres undefined), the outcome was inactive.

In the case of `Cc1ccc(Cl)cc1N1CCN(C(=O)c2nn(C)c3c2CS(=O)(=O)c2ccccc2-3)CC1`, the compound was classed as inactive. In the case of `CC(C)c1ccc(NC(=O)CSC2=Nc3ccccc3C3=NC(CCC(=O)NCc4ccco4)C(=O)N23)cc1` (centres undefined), the outcome was inactive. `CCOc1ccc(CCNC(=O)c2cn(CC)c3ccc(S(=O)(=O)N4CCCCCC4)cc3c2=O)cc1OCC`: the result was inactive. For `COc1cccc(CNC(=O)c2oc3ccc4c(c3c2C)C(=O)CC(C)(C)O4)c1OC` the value was “inactive”; for `O=C(NCCn1cc(SCc2ccccc2F)c2ccccc21)c1cccs1`, “inactive”; for `Cc1ccc(Cl)cc1NC(=O)c1oc2c(c1C)-c1[nH]ncc1CC2`, “inactive”. `CN(C)c1ccc(Nc2ncnc3sc4c(c23)CCCC4)cc1`: the result was inactive. Turning to `CCOC(=O)c1c(Oc2ccc(C(C)=O)cc2)nnc(-c2ccccc2)c1-c1ccccc1`, the call was inactive.

Consider `O=C(O)c1ccc2c(c1)N(Cc1ccc(F)cc1Cl)C(=O)c1ccccc1S2`, for which the call was inactive. In the case of `CCCCCN1C(C(=O)c2ccccc2)=C(OC(=O)CC)c2ccccc2S1(=O)=O`, the compound was classed as inactive. Consider `O=C(CCS(=O)(=O)c1nc(-c2cccs2)cc(C(F)(F)F)n1)Nc1ccc(OC(F)(F)F)cc1`, for which the call was inactive. Take `CCc1ccc(C(c2ccccc2)c2c(C)[nH]c3ccccc23)s1` (centres undefined): the outcome was inactive. On to `Cc1ccc2c(c1)-c1ncc(C(=O)c3cc(Br)ccc3O)cc1CO2`, for which the call was inactive. With `Cc1ccc(Nc2nnc(-c3ccc(C)c(S(=O)(=O)N4CCN(C)CC4)c3)c3ccccc23)c(C)c1`, the compound was classed as inactive.

Values taken from PubChem BioAssay AID1347431 (National Center for Advancing Translational Sciences (NCATS), 2020).
